Test [1] is described as follows: ATG_GLI_CIS: Attagene CIS-FACTORIAL HepG2 Assay for human Zinc Finger Protein GLI1 (AID 2282945). The settings on record: HepG2, Attagene cis-factorial reporter mRNA, GLI element; actives raise or lower the signal. The gist of the method: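 Bidirectional curve fits relative to DMSO, using reporter mRNA levels from RT-PCR plus capillary electrophoresis. Cells were HepG2 transiently carrying cis-regulated reporter constructs, harvested 24 h after dosing.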

Test [2] can be described thus: ATG_GRE_CIS: Attagene CIS-FACTORIAL HepG2 Assay for human Glucocorticoid Response Elements (GRE) (AID 2282947). The settings on record: HepG2 GRE cis-reporter, Attagene multiplex mRNA; actives raise or lower the signal. The gist of the method:
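Multiplexed cis-reporter mRNA induction, HepG2, 24 h post-dose. RT-PCR, FAM-labelled, HpaI-digested amplicons by CE. Bidirectional fit vs DMSO.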

Test [3] can be described thus: ATG_ISRE_CIS: Attagene CIS-FACTORIAL HepG2 Assay for human Interferon Regulatory Factor 1 (IRF1) binding to an Interferon-Stimulated Response Element (ISRE) (AID 2282948). The note with it: HepG2 ISRE cis-reporter (Attagene), mRNA transcription readout; actives raise or lower the signal. The essentials: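 Signal reflects induction or loss of ISRE-linked reporter mRNA in transiently transfected HepG2 cells after a 24 h treatment, detected by fluorescent RT-PCR fragments on capillary electrophoresis and normalised to DMSO.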

A short description of test [4]: ATG_M_32_CIS: Attagene CIS-FACTORIAL HepG2 Assay for M32 Transcription Factor (Internal Marker) (AID 2282949).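 Note: background control marker of the multiplexed CIS panel rather than a real target.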 The note with it: HepG2 Attagene cis-factorial M32 reporter, mRNA; actives raise or lower the signal. The gist of the method:
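Transient MRTU transfection of HepG2; 24 h compound treatment; TriZol RNA, oligo(dT) RT, reporter PCR, 6-FAM primer extension, HpaI cut, CE. Gain/loss of signal vs DMSO.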

Test [5] in a line: ATG_M_06_CIS: Attagene CIS-FACTORIAL HepG2 Assay for M06 Transcription Factor (Internal Marker) (AID 2282950). The note with it: HepG2 Attagene CIS-FACTORIAL M06 internal marker reporter; actives raise or lower the signal. The essentials:
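Cells (HepG2, transiently carrying cis-driven reporter units) receive chemical for 24 h before RNA isolation. Reporter cDNA is PCR-amplified, FAM-labelled by primer extension, HpaI-digested and sized on a capillary analyser.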

In test [6] the target is Hypoxia-inducible factor 1-alpha (Homo sapiens) (UniProt Q16665). Description: ATG_HIF1a_CIS: Attagene CIS-FACTORIAL HepG2 Assay for human Hypoxia Inducible Factor 1 (HIF1A) (AID 2282951). The settings on record: HepG2 Attagene cis-factorial HIF1a reporter transcription; actives raise or lower the signal. The essentials:
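HepG2 cells transiently transfected with multiplexed cis-promoter reporter units; reporter mRNA read 24 h after dosing by RT-PCR, 6-FAM primer-extension labelling, HpaI digestion and capillary electrophoresis. Bidirectional fit versus DMSO baseline.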

The target in test [7] is Hepatocyte nuclear factor 6 (Homo sapiens) (UniProt Q9UBC0). Description: ATG_HNF6_CIS: Attagene CIS-FACTORIAL HepG2 Assay for human Hepatocyte Nuclear Factor 6 (HNF6) (AID 2282952). The note with it: HepG2 Attagene cis-factorial HNF6 reporter transcription; actives raise or lower the signal. The gist of the method:
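Readout: fluorescent reporter-transcript fragments resolved by capillary electrophoresis after RT-PCR, reflecting endogenous factor activity in transfected HepG2. Exposure 24 h. Gain or loss of signal fitted bidirectionally against DMSO.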

For test [8], the target named is Heat shock factor protein 1 (Homo sapiens) (UniProt Q00613). Put plainly: ATG_HSE_CIS: Attagene CIS-FACTORIAL HepG2 Assay for human Heat Shock Transcription Factor 1 (HSE) (AID 2282953). The note with it: HepG2 HSE cis-reporter, Attagene RNA transcription; actives raise or lower the signal. The gist of the method:
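Liver-derived HepG2 cells carry transiently introduced multiple reporter units governed by cis promoters. Reporter RNA measured 24 h post-dose through reverse transcription, PCR amplification, fluorescent labelling and capillary electrophoresis, normalised to DMSO.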

Test [9] in a line: ATG_MRE_CIS: Attagene CIS-FACTORIAL HepG2 Assay for human Metal Responsive Element (MRE) (AID 2282954). The settings on record: HepG2 MRE cis-reporter transcription, Attagene multiplex; actives raise or lower the signal. The essentials:
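Multiplexed cis-reporter assay in human HepG2 liver cells, 24 h incubation with test chemical. Reporter transcripts measured by RT-PCR and capillary electrophoresis; values from bidirectional curve fitting versus DMSO.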

Test [10] is described as follows: ATG_PXRE_CIS: Attagene CIS-FACTORIAL HepG2 Assay for human Pregnane X Receptor Element (PXRE) (AID 2282957). The note with it: HepG2 Attagene CIS-FACTORIAL PXRE reporter, mRNA; actives raise or lower the signal. The essentials:
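Read-out: fluorescence of reporter-specific RT-PCR products resolved by capillary electrophoresis, fitted bidirectionally relative to DMSO. Human HepG2 liver cells carried transfected cis-promoter reporter units and were exposed to chemicals for 24 h.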

Test [11] can be described thus: ATG_PPRE_CIS: Attagene CIS-FACTORIAL HepG2 Assay for human Peroxisome Proliferator-activated Response Element (PPRE) (AID 2282958). The settings on record: HepG2 PPRE cis-element reporter, Attagene transcription factor profiling; actives raise or lower the signal. The essentials: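 HepG2 cells transiently transfected with multiplexed cis-element reporter units measure endogenous transcription factor activity. After 24 h compound exposure, reporter mRNA is quantified by RT-PCR, 6-FAM labeling, HpaI digestion and capillary electrophoresis; bidirectional fits are made against DMSO baseline.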

Test [12] in a line: ATG_RORE_CIS: Attagene CIS-FACTORIAL HepG2 Assay for human RAR-related Orphan Receptor Element (RORE) (AID 2282959). The note with it: HepG2 Attagene cis-factorial RORE reporter, mRNA; actives raise or lower the signal. The essentials: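 HepG2 cells transiently transfected with multiple cis-element reporter transcription units, exposed to chemical for 24 h. Reporter mRNA quantified by RT-PCR, 6-FAM primer-extension labeling, HpaI digestion and capillary electrophoresis; bidirectional fit versus DMSO baseline.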

Test [13] can be described thus: ATG_Sox_CIS: Attagene CIS-FACTORIAL HepG2 Assay for human SRY-box transcription factor (SOX) (AID 2282960). The note with it: HepG2 Attagene cis-factorial SOX reporter, mRNA; actives raise or lower the signal. The essentials:
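HepG2 cells transiently transfected with cis-element-driven multiple reporter transcription units, dosed 24 h; reporter mRNA measured by RT-PCR, FAM labelling, HpaI digestion and capillary electrophoresis. Bidirectional fit versus DMSO baseline.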

In test [14] the target is Transcription factor Sp1 (Homo sapiens) (UniProt P08047). Put plainly: ATG_Sp1_CIS: Attagene CIS-FACTORIAL HepG2 Assay for human Specificity Protein 1 (Sp1) (AID 2282961). The settings on record: HepG2 Sp1 cis-reporter transcription, actives raise or lower the signal. The essentials: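 HepG2 cells transiently transfected with multiple reporter transcription units driven by cis-regulatory elements; Sp1-responsive reporter mRNA measured 24 h after dosing by RT-PCR and capillary electrophoresis fluorescence, fitted bidirectionally against DMSO baseline.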

Test [15] is described as follows: ATG_SREBP_CIS: Attagene CIS-FACTORIAL HepG2 Assay for human Sterol Regulatory Element Binding (SREBP) (AID 2282962). The settings on record: HepG2 Attagene cis-factorial SREBP reporter, mRNA; actives raise or lower the signal. The gist of the method:
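Values derive from bidirectional curve fitting with DMSO as baseline. The underlying measurement is reporter mRNA from cis-element-regulated units in transiently transfected HepG2, quantified by RT-PCR and capillary electrophoresis after 24 h exposure.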

Test [16] concerns the target Signal transducer and activator of transcription 3 (Homo sapiens) (UniProt P40763). Description: ATG_STAT3_CIS: Attagene CIS-FACTORIAL HepG2 Assay for human Signal Transducer and Activator of Transcription 3 (STAT3) (AID 2282963). The note with it: HepG2, Attagene cis-factorial STAT3 reporter transcription; actives raise or lower the signal. The gist of the method: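 Cis-factorial format: endogenous transcription factors in HepG2 drive transfected reporter units. After 24 h treatment, reporter RNA was reverse-transcribed, amplified, FAM-labelled and HpaI-digested before CE analysis; activity scored in both directions against DMSO.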

A short description of test [17]: ATG_TA_CIS: Attagene CIS-FACTORIAL HepG2 Assay for human TA Basal Promoter (AID 2282964). The settings on record: HepG2 Attagene CIS-factorial TA basal promoter reporter; actives raise or lower the signal. The gist of the method:
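Background internal-marker endpoint from a 52-component HepG2 cis-reporter panel. Cells treated 24 h; reporter transcripts quantified via RT-PCR and CE fluorescence against DMSO baseline.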

The target of test [18] is Paired box protein Pax-6 (Homo sapiens) (UniProt P26367). Put plainly: ATG_Pax6_CIS: Attagene CIS-FACTORIAL HepG2 Assay for human Paired Box 6 (PAX6) (AID 2282956). The note with it: HepG2 CIS-FACTORIAL PAX6 reporter transcription, RNA readout; actives raise or lower the signal. The essentials:
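Values derive from bidirectional curve fitting of reporter mRNA signal relative to DMSO. HepG2 cells bearing transfected cis-regulated MRTUs were exposed for 24 h; transcripts were read by RT-PCR and capillary electrophoresis.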

Test [19] in a line: ATG_PBREM_CIS: Attagene CIS-FACTORIAL HepG2 Assay for human Phenobarbital-responsive Enhancer Module (PBREM) (AID 2282955). The settings on record: HepG2 PBREM cis-reporter, Attagene multiplexed transcription; actives raise or lower the signal. The gist of the method:
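HepG2 cells transiently transfected with multiple cis-regulated reporter transcription units; endogenous factor activity at the PBREM element measured as reporter mRNA 24 h after dosing, via RT-PCR and capillary electrophoresis of fluorescent fragments; bidirectional fitting versus DMSO.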

Calls of active or inactive are those of the source. Rule for the calls: active = hit-call score of the fitted dose curve at least 0.9, where 1 is the maximum; inactive = score below 0.9.

Sequence of Heat shock factor protein 1 (Homo sapiens) (Q00613 whole entry, looked up): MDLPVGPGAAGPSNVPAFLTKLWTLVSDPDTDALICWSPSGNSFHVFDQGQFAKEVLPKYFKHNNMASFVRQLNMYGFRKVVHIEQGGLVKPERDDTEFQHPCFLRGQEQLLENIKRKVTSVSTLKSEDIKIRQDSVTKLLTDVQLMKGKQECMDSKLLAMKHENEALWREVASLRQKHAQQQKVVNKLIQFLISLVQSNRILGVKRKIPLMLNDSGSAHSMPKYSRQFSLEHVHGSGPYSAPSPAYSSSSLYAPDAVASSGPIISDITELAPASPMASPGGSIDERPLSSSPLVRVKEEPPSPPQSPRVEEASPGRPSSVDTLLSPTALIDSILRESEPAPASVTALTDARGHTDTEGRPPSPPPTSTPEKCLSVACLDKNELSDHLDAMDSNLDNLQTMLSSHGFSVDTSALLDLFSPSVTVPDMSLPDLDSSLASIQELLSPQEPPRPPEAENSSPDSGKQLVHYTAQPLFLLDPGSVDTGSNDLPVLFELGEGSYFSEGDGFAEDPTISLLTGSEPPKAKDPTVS
Sequence of Signal transducer and activator of transcription 3 (Homo sapiens) (P40763 whole entry, looked up): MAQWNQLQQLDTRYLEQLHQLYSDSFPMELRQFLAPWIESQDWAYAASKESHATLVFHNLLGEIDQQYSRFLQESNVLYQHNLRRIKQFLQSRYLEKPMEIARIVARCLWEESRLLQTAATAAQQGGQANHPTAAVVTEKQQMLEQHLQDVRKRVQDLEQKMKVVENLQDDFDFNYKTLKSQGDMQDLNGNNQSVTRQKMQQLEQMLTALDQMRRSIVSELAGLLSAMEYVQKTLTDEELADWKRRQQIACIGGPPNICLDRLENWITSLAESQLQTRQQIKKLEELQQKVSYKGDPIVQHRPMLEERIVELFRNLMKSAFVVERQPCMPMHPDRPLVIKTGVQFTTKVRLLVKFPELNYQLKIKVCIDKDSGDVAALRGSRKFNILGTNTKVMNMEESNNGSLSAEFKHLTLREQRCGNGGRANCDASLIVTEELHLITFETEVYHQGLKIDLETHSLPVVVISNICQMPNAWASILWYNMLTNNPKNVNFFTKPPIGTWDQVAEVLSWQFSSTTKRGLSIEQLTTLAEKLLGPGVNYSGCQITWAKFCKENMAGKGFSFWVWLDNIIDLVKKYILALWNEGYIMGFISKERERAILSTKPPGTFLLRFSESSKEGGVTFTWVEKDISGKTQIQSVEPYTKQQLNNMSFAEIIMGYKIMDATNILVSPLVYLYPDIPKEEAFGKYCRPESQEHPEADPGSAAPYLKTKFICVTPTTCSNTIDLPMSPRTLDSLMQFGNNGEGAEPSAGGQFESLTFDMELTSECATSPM
Sequence of Paired box protein Pax-6 (Homo sapiens) (P26367 whole entry, looked up): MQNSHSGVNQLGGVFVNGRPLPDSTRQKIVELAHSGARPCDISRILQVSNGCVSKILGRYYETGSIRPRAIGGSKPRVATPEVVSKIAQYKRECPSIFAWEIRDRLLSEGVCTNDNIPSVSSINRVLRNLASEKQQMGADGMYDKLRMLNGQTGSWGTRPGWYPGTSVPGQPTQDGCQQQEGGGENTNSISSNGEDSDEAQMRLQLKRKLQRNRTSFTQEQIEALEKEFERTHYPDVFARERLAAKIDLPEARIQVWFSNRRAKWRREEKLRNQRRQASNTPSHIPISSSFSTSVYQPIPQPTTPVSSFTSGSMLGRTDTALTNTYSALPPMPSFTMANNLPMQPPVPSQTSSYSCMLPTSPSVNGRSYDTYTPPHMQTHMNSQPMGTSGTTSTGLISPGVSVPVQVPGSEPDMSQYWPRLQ
Sequence of Transcription factor Sp1 (Homo sapiens) (P08047 whole entry, looked up): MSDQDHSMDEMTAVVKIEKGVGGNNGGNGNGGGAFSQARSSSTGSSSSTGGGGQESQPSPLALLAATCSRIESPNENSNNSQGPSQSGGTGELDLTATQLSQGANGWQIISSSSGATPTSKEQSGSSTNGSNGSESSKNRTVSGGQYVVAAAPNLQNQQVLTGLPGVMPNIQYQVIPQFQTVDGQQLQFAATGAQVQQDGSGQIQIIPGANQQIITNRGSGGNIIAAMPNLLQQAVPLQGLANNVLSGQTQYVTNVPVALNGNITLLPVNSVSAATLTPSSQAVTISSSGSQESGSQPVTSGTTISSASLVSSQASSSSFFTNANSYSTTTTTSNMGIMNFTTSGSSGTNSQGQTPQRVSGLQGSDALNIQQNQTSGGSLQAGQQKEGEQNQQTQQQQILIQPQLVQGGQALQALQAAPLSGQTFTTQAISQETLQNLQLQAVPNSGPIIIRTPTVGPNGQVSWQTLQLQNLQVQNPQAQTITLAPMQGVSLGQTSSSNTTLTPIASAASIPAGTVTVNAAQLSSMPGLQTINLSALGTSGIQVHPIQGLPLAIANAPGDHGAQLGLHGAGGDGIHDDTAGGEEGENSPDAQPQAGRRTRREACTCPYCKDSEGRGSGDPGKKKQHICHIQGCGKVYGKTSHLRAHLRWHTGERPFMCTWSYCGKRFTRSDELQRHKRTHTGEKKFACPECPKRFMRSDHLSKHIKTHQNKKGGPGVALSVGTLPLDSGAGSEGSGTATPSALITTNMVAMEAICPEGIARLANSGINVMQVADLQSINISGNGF
Sequence of Hepatocyte nuclear factor 6 (Homo sapiens) (Q9UBC0 whole entry, looked up, the tested form may be a part): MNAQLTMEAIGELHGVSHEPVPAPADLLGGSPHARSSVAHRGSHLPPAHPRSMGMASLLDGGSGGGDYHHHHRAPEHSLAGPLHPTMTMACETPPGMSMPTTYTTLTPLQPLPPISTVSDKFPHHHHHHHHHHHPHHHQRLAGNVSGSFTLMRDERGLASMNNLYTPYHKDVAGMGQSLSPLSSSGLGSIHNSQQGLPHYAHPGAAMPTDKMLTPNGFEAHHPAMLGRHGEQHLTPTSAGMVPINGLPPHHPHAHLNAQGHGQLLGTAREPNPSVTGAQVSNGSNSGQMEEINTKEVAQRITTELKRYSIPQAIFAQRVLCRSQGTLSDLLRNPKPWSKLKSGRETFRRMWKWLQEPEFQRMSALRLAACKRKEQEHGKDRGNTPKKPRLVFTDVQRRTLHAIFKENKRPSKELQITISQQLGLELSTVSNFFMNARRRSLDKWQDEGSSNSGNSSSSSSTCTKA
Sequence of Hypoxia-inducible factor 1-alpha (Homo sapiens) (Q16665 whole entry, looked up): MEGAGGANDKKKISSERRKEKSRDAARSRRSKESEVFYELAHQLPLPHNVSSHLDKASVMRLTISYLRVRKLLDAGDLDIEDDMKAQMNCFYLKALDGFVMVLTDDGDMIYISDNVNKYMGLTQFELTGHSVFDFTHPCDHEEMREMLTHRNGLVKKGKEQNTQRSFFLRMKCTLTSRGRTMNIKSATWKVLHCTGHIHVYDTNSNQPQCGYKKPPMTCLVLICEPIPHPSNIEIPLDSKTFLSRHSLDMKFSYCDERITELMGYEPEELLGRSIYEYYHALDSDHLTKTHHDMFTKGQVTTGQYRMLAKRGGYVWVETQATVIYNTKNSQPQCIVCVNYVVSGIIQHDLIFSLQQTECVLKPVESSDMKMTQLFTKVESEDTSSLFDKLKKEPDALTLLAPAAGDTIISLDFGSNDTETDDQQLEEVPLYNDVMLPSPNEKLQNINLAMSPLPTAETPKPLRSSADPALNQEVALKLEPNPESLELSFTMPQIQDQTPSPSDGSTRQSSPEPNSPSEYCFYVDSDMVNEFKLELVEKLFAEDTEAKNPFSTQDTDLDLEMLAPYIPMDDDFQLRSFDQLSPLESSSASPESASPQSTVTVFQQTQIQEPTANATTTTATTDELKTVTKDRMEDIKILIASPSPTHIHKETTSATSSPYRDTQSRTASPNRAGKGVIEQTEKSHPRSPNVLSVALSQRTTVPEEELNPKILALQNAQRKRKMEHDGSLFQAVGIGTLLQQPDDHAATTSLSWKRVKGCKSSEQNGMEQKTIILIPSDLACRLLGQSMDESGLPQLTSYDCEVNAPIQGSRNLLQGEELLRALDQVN

As to `CCCCCCC(C)O` (stereo not given), the compound was called inactive in [1], in test [2], in test [3], in [4], in [5] and in test [6]. Also, the compound was classed as inactive in [7], in test [8], in test [9], in test [10], in test [11] and in test [12]. For the same compound, the compound was called inactive in test [13], in test [14], in test [15], in test [16] and in test [17].

In the case of `CC(C)(C)c1cccc(O)c1`, the compound was classed as inactive in test [1], in test [2], in [3], in test [4], in test [5] and in test [6]. In addition, the outcome in [7], in test [9], in [18], in [11], in test [13] and in test [15] was inactive. Also, in test [17], the call was inactive. Further, in [10], the half-maximal activity concentration (AC50) is 11.5 µM (active).

As for `Cc1cc(O)c2c(c1)C(=O)c1cc(O)cc(O)c1C2=O`, the result in test [1], in test [4], in test [5], in test [6], in test [7] and in test [18] was inactive. In addition, the call in test [10], in test [12], in test [13], in test [15], in test [16] and in test [17] was inactive. In addition, the AC50 in test [2] was 18.5 µM (active); in test [3] it was 36.2 µM (active); in test [9], 18.9 µM (active); in test [14] it was 8.81 µM (active).

Turning to `CC(=O)N(C)C`, the result in test [1], in test [2], in [3], in test [4], in [5] and in test [6] was inactive. In addition, the call in test [8], in [9], in [19], in [18], in test [10] and in [12] was inactive. The call in [13], in test [14], in test [15], in [16] and in [17] was inactive.

Take `CCCCCCCCCCCCCC(=O)OCC`: the call in [1], in test [2], in [3], in [4], in test [5] and in test [6] was inactive. Besides, the result in test [7], in test [8], in test [9], in test [10], in [11] and in test [12] was inactive. For the same compound, the compound was called inactive in test [13], in test [14], in [15] and in test [17].

By AC50 is commonly meant the concentration giving half of the maximal activity seen.

Source of the values: PubChem BioAssay (EPA / NIEHS).
